Assay results from PubChem BioAssay (NCATS).
Records with an inconclusive call do not appear. Entries that show only a call come without a potency. Activity calls are given as the source filed them. Calls come from the whole dose curve.

Experiment: Confirmatory qHTS to identify inhibitors of SARS-CoV-2 cell entry (AID 1645844); note: nearly all actives have a fitted effect of over 45% in size
Details: SARS-CoV-2 pseudotyped particle cell entry, luciferase; series mostly up to 57.2 µM
Procedure, shortened: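 HEK293-ACE2 cells (Expi293F stably expressing human ACE2) were pretreated with compounds for 1 hr at 37C, then infected with MLV-based particles carrying Wuhan-Hu-1 spike (C-terminal 19-aa truncation). Luciferase luminescence read after 48 hr; normalized to spike PP (100%) and bald PP (0%).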
Potency is the fitted concentration of half-maximal effect.

Row | Compound | Potency
1 | CCN(CCO)CCCOc1ccc2c(Nc3cc(CC(=O)Nc4cccc(F)c4)[nH]n3)ncnc2c1 | 0.681 µM (active)
2 | O=C(O)C1(Cc2cccc(Nc3nccs3)n2)CCC(Oc2cccc(Cl)c2F)CC1 (stereo not drawn) | 10.8 µM (active)
3 | Cc1cccc(Nc2nc(-c3ccncc3)cs2)c1 | 4.29 µM (active)

Experiment: Cytotoxicity counterscreen for inhibitors of SARS-CoV-2 cell entry (AID 1645845); note: nearly all actives have a fitted effect of over 50% in size
Details: cell viability (SARS-CoV-2 entry assay cells); series mostly up to 57.1 µM
Procedure, shortened: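 Expi293F/hACE2 cells seeded overnight; cpd pin-transferred in DMSO, 1 h preincubation, + media, 48 h 37 C 5% CO2; ATPLite 1step luminescence; normalized to cells and no cells.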

Row | Compound | Potency
4 | CCN(CCO)CCCOc1ccc2c(Nc3cc(CC(=O)Nc4cccc(F)c4)[nH]n3)ncnc2c1 | inactive
5 | COc1cc2ncnc(Nc3cccc(Cl)c3)c2cc1OC | inactive
6 | O=C(O)C1(Cc2cccc(Nc3nccs3)n2)CCC(Oc2cccc(Cl)c2F)CC1 (stereo not drawn) | inactive
7 | CN1CCN(c2cccc(Nc3nc4c(-c5ccc(S(C)(=O)=O)cc5)cccn4n3)c2)CC1 | inactive
8 | COc1cc(OC)c(NC(=O)Nc2cc(C)on2)cc1Cl | inactive
9 | O=c1c(-c2ccc(O)cc2)coc2cc(O)ccc12 | inactive
10 | C[C@]12CC[C@@H]3c4ccc(O)cc4CC[C@H]3[C@H]1[C@@H](O)[C@@H](O)[C@H]2O | inactive
11 | COc1ccc(C2CC(c3ccccc3)=NN2c2ccc(S(N)(=O)=O)cc2)cc1 (stereo not drawn) | inactive
12 | Nc1ncnc2c1nc(Cl)n2[C@@H]1O[C@H](CO)[C@@H](O)[C@@H]1O | inactive
13 | O=c1[nH]nc(OCCCc2ccc(Cl)cc2)c(NCc2cccnc2)c1Br | inactive
14 | NC(=O)c1cccc2[nH]c(-c3ccc([C@H]4CCCN4)cc3F)nc12 | 11.2 µM (active)
15 | CCn1c(C(=O)N(C2CC2)C2CC2)cc2c3c(ncn3C)c(Nc3cc(C)n(C)n3)nc21 | inactive
16 | N[C@H](CSC(c1ccccc1)(c1ccccc1)c1ccccc1)C(=O)O | inactive
17 | Clc1cc(Cl)cc(CNc2ncncc2-c2ccc3c(c2)OCO3)c1 | inactive
18 | C=CC(=O)Nc1cccc(Sc2nc(Nc3ccc(N4CCN(C)CC4)cc3)ncc2Cl)c1 | 8.91 µM (active)
19 | CC(C)n1cnc2c(NCCc3ccc(O)cc3)nc(-c3csc4ccccc34)nc21 | inactive
20 | COc1cc(C(C)C)c2c(c1)S(=O)(=O)N(COc1cc(=O)n3cccc(OCCN4CCCCC4)c3n1)C2=O | inactive
21 | CN(C)CC[C@H](CSc1ccccc1)Nc1ccc(S(=O)(=O)NC(=O)c2ccc(N3CCN(Cc4ccccc4-c4ccc(Cl)cc4)CC3)cc2)cc1[N+](=O)[O-] | inactive
22 | Cn1c(=O)c(Oc2ccc(F)cc2F)cc2cnc(NC3CCOCC3)nc21 | inactive

Experiment: Primary qHTS to identify inhibitors of SARS-CoV-2 cell entry (AID 1645846); note: nearly all actives have a fitted effect of over 45% in size
Details: SARS-CoV-2 pseudovirus cell entry assay, luminescence; activity change, negative = inhibition: at 57.1 µM (top of the series) unless noted; series mostly up to 57.1 µM
Procedure, shortened: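 Inhibition of spike-mediated entry was scored in human ACE2-transfected Expi293F cells. Particles were MLV-pseudotyped with Wuhan-Hu-1 S carrying a 19-aa C-terminal deletion; signal was luciferase after two days, scaled between spike PP and fusion-protein-free PP.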

Row | Compound | activity change, negative = inhibition [%] | Potency
23 | CCN(CCO)CCCOc1ccc2c(Nc3cc(CC(=O)Nc4cccc(F)c4)[nH]n3)ncnc2c1 | -58.3 | –
24 | COc1cc2ncnc(Nc3cccc(Cl)c3)c2cc1OC | 0.792 | –
25 | Cc1cccc(Nc2nc(-c3ccncc3)cs2)c1 | – | 10 µM (active)
26 | COc1cc(OC)c(NC(=O)Nc2cc(C)on2)cc1Cl | -15.8 | –
27 | O=c1c(-c2ccc(O)cc2)coc2cc(O)ccc12 | – | inactive
28 | C[C@]12CC[C@@H]3c4ccc(O)cc4CC[C@H]3[C@H]1[C@@H](O)[C@@H](O)[C@H]2O | – | inactive
29 | COc1ccc(C2CC(c3ccccc3)=NN2c2ccc(S(N)(=O)=O)cc2)cc1 (stereo not drawn) | -0.201 | –
30 | O=c1[nH]nc(OCCCc2ccc(Cl)cc2)c(NCc2cccnc2)c1Br | -25.1 | –
31 | NC(=O)c1cccc2[nH]c(-c3ccc([C@H]4CCCN4)cc3F)nc12 | – | 31.6 µM (active)
32 | CCn1c(C(=O)N(C2CC2)C2CC2)cc2c3c(ncn3C)c(Nc3cc(C)n(C)n3)nc21 | -14.3 | –
33 | N[C@H](CSC(c1ccccc1)(c1ccccc1)c1ccccc1)C(=O)O | -15.9 | –
34 | C=CC(=O)Nc1cccc(Sc2nc(Nc3ccc(N4CCN(C)CC4)cc3)ncc2Cl)c1 | – | 3.98 µM (active)
35 | CC(C)n1cnc2c(NCCc3ccc(O)cc3)nc(-c3csc4ccccc34)nc21 | -45.8 | –
36 | COc1cc(C(C)C)c2c(c1)S(=O)(=O)N(COc1cc(=O)n3cccc(OCCN4CCCCC4)c3n1)C2=O | -36.9 | –
37 | CN(C)CC[C@H](CSc1ccccc1)Nc1ccc(S(=O)(=O)NC(=O)c2ccc(N3CCN(Cc4ccccc4-c4ccc(Cl)cc4)CC3)cc2)cc1[N+](=O)[O-] | 1.37 | –
38 | Cn1c(=O)c(Oc2ccc(F)cc2F)cc2cnc(NC3CCOCC3)nc21 | – | inactive
